Results filed as inconclusive are left out. A call without a number means that no potency is given here. Active and inactive are the calls of the source. Calls come from the whole dose curve; as a rule, active = well fitted inhibition curve with a large enough effect; inconclusive = small, poorly fitted or top-dose-only effect, or effect the other way; inactive = flat fitted curve, though single readings scatter.
Molecular target: Thyroid hormone receptor beta (Homo sapiens) (UniProt P10828)
Assay: Concentration Response Confirmation Assay for Inhibitors of the Interaction of Thyroid Hormone Receptor and Steroid Receptor Coregulator 2, Fluorescein Fluoroprobe
From the text: NIH Molecular Libraries Probe Production Network [MLPCN] NIH Chemical Genomics Center [NCGC] MLPCN Grant: DK058080 Assay Provider: R. Kip Guy, St. Jude Children's Research Hospital NCGC Assay Overview: Thyroid receptor (TR) regulates many homeostatic processes including basal metabolism, cardiovascular function, body weight, and lipid trafficking. TR modulators are potential therapeutics for obesity and hyperlipidemias but current thyroid analogs have undesirable side effects, particularly cardiac stimulation. To identify inhibitors that specifically prevent the interaction of TR with the steroid receptor coregulator 2 (SRC2), a fluorescence polarization assay was screened (Arnold et al., 2006). […] Small molecule inhibitors that block the interaction of TR and SRC2 are detected by a decrease in fluorescence polarization. […]
NCGC Assay Protocol Summary: Five uL/well 0.6 uM TRbeta and 20 nM SRC2 Fluorescein in protein buffer (20mM Tris hydrochloride, 100mM NaCl, 10% glycerol, 1mM EDTA, 0.01% NP-40, 1mM DTT, 1uM T3 and 5% DMSO) was dispensed into black solid 1536-well plates (Grenier) using a solenoid-based dispenser. […] The plates were read by an Envision (Perkin Elmer) to detect fluorescence polarization of SRC2 Fluorescein (480 nm excitation and 535 nm emission). […]

Thyroid hormone receptor beta (Homo sapiens), sequence (P10828 whole entry, looked up): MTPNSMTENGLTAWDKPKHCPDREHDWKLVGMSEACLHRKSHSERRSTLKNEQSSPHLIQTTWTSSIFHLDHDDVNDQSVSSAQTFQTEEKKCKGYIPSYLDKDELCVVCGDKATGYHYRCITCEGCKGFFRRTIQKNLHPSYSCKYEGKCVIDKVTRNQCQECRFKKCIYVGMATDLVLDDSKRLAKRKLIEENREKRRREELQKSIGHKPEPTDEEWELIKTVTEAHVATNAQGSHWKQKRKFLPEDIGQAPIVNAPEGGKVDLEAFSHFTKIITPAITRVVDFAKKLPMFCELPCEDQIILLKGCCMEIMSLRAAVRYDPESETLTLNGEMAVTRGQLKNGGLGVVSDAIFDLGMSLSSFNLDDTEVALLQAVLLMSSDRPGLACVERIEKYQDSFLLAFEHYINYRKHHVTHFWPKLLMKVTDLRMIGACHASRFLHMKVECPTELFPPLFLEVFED

SMILES: COP(=S)(OC)Oc1ccc([N+](=O)[O-])cc1
- Potency: 14.1 µM (active)

SMILES: CCn1nc(-c2cccs2)nc2c(=O)n(C)c(=O)nc1-2
- Potency: inactive
